Assay results as given in PubChem BioAssay (NCI).
About 83,000 compounds went through this panel and 20% of them were active in at least one assay; those are over-represented in the sample as a whole.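 Single-concentration screen, 48 h exposure, 96-well plates. Endpoint: percent growth. Below 10 = active.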 Unmarked numbers belong to inactive results. Active and inactive are the calls of the source.

Each compound was assayed on LOX IMVI melanoma (assay: NCI-60 one-dose screen, 48 h (100 = growth as untreated, 0 = no growth, -100 = all killed)). Settings: 10 µM unless noted.
Method: Growth inhibition of the LOX IMVI human tumor cell line is measured as a screen for anti-cancer activity. Cells are grown in 96 well plates and exposed to the test compound for 48 hours. Compounds are tested at a single concentration, which is 10^-5 M for most compounds. The reported endpoint is percent growth (GI% or GIPRCNT), where numbers from 0 - 100% represent growth inhibition, and numbers from -100% - 0 represent cell death. For example, a value of 40 represents 60% growth inhibition. A value of 0 means no net growth occurred over the course of the experiment. A value of -40 indicates 40% of cells at the beginning of the experiment died by the end of the experiment. A value of -100 means all cells are dead at the end of the experiment.
NCI-60 Human Tumor Cell Lines Screen was performed using the standard one-dose NCI protocol, which is described in more detail at https://dtp.cancer.gov/discovery_development/nci-60/default.htm.
Compounds with GIPRCNT values below 10 were considered active. Activity score was based on GIPRCNT using the following formula: […]
Score is 0 for GIPRCNT values of 100 or above, 50 for GIPRCNT values of 0, and 100 for GIPRCNT values of -100.

| SMILES | growth |
| --- | --- |
| CC(=O)O[C@H]1CC[C@]2(C)[C@H]3CC[C@]4(C)[C@@H](OC(C)=O)CC[C@H]4[C@@H]3[C@@H](C)[C@]2(O)C1 | 96.8% |
| N#C[Se]CCN1C(=O)c2ccccc2C1=O | 5.83% (active) |
| Cc1c2cc(Cl)c3ccccc3c2c[n+]2ccccc12 | 84.6% |
| COc1ccc2nc(NC(=O)COc3cc(/C=C\c4cc(OC)c(OC)c(OC)c4)ccc3OC)sc2c1 | 8.81% (active) |
| Clc1cccc(NCOOC2(OOCNc3cccc(Cl)c3)CCCCCC2)c1 | -85.2% (active) |
| CC(C)(NC(=O)O[C@@H]1CN2CCC1CC2)c1csc(-c2ccc(F)cc2)n1 | 90.5% |
| CN1CC(=O)N(O)C1(C)c1cccnc1 (stereo not given) | 97.3% |
| COC(=O)C1OC(Oc2ccc(N(CCCl)CCCl)cc2)C(OC(C)=O)C(OC(C)=O)C1OC(C)=O (stereo not given) | 77.2% |
| CCCCCCC(=O)NC1=C(N2CC2)C(=O)C(NC(=O)CCCCCC)=C(N2CC2)C1=O | 33.5% |
| CC(C)=CC1C(C(=O)OCc2cccc(Oc3ccccc3)c2)C1(C)C (stereo not given) | 93.4% |
| C=C1[C@@H](C)[C@H]2[C@H](Cc3ccccc3)NC(=O)[C@]23[C@@H](O)/C=C/[C@@](C)(O)C(=O)[C@@H](C)C/C=C/[C@H]3[C@@H]1O | 27.1% |
| Cc1cc(C)c(CBr)c(C)c1 | 101% |
| COc1cccc2c1c(C(=O)c1ccco1)cn2Cc1ccc(F)cc1 | 109% |
| CC[C@H](NC(=O)[C@H]1CCCCN1C)C(=O)N(C)[C@H](C[C@@H](OC(C)=O)c1nc(C(=O)N[C@@H](Cc2ccccc2)C[C@H](C)C(=O)O)cs1)C(C)C | 13.2% |
| COc1ccc(/C=C\c2cc(OC)c(OC)c(OC)c2)cc1OCC(=O)Nc1nc2ccc(C(F)(F)F)cc2s1 | 9.35% (active) |
| CNC12C3C4C1C1C2C3C41C(=O)N[C@H](C(=O)N(C)[C@H](C[C@@H](OC(C)=O)c1nc(C(=O)N[C@@H](Cc2ccccc2)C[C@H](C)C(=O)OC)cs1)C(C)C)C1CC1 (stereo not given in full) | 0.284% (active) |
| CCC1CN1CCCCN1CC1CC (stereo not given) | 97.7% |
| COC(=O)[C@H](Cc1ccccc1)NC(=O)c1csc([C@@H](C[C@H](C(C)C)N(C)C(=O)[C@@H](NC(=O)[C@H]2CCCCN2C)C2CC2)OC(C)=O)n1 | 14.7% |
| O=C1C=C2C(=CCOC2O)O1 (stereo not given) | 1.42% (active) |
| COc1cccc(/C=C/[N+](=O)[O-])c1 | -80.6% (active) |

| SMILES | growth |
| --- | --- |
| CCCCCCCC[N+](C)(CCCCCCCC)CCCCCCCC | -74.7% (active) |
| C1CCC2(CC1)OOCNCOO2 | -76.6% (active) |
| CC(=O)O[C@H](C[C@H](C(C)C)N(C)C(=O)[C@@H](NC(=O)[C@H]1CCCCN1C)C(C)C)c1nc(C(=O)N[C@@H](Cc2ccccc2)C[C@H](C)C(=O)O)c(CCOCc2ccccc2)s1 | 11.8% |
| Nc1ncnc2n[nH]nc12 | 43.9% |
| CC(C)(C)C(=O)OCOP(=O)(NCc1ccccc1)C1CCCN(O)C1=O (stereo not given) | 51.9% |
| CCn1cnc2c(Nc3cccc(Cl)c3)nc(N[C@@H]3CCCC[C@@H]3N)nc21 | -8.41% (active) |
| CCOC(=O)[C@@H](C)C[C@H](Cc1ccccc1)NC(=O)c1csc([C@@H](C[C@H](C(C)C)N(C)C(=O)[C@H](CCC(C)C)NC(=O)[C@H]2CCCCN2C)OC(C)=O)n1 | 15.2% |
| CC[C@H](C)[C@H](NC(=O)c1cccn1C)C(=O)N(C)[C@H](C[C@@H](OC(C)=O)c1nc(C(=O)N[C@@H](Cc2ccccc2)C[C@H](C)C(=O)OC)cs1)C(C)C | 15.2% |
| CC12CC(=O)C3(SC#N)C(CCC4=CC(=O)CCC43C)C1CCC2=O (stereo not given) | 80.8% |
| CC(C)(C)N1CC1C#N (stereo not given) | 101% |
| C[n+]1c(/C=C/c2ccc(N(CCCl)CCCl)cc2)sc2ccccc21 | 36.6% |
| CN1CCC(O)(c2ccc(F)cc2)C(C(=O)c2ccc(F)cc2)C1 (stereo not given) | 94.3% |
| Nc1c(F)cc(-c2nc3cc(F)ccc3[se]2)cc1Br | 90.1% |
| O=C1NC(=O)C(=Cc2cn(C(=O)c3ccccc3)c3ccccc23)C(=O)N1 | 90.8% |
| NC1CC2CCCCC2CC1(O)c1ccccc1 (stereo not given) | 91.9% |
| COC(=O)CC12CC(NC(=O)c3csc([C@@H](C[C@H](C(C)C)N(C)C(=O)[C@@H](NC(=O)[C@H]4CCCCN4C)C(C)C)OC(C)=O)n3)(C1)C2 | 23.3% |
| O=C(O)C(Cl)(Cl)C(F)(F)F | 106% |
| COc1cc2c(cc1OCCCn1c(-c3ccccn3)nc3ccccc31)N=C[C@@H]1CCCN1C2=O | -7.37% (active) |
| O=C(O)C1C(C(=O)O)C2(Cl)C(Cl)=C(Cl)C1(Cl)C2(Cl)Cl.[Hg] (stereo not given) | 85.2% |
| O=C(Nc1ccc([N+](=O)[O-])cc1)C(Cl)(Cl)Cl | 63.3% |
